Results on 19 molecules are retold here after PubChem BioAssay (NCI).

What all share (assay): NCI-60 one-dose screen, 48 h (100 = growth as untreated, 0 = no growth, -100 = all killed)
What all share (details): 10 µM unless noted

The subject of experiment [1] is OVCAR-8 ovarian.
Experiment [2] has as its system OVCAR-5 ovarian.
The test system of experiment [3] is OVCAR-4 ovarian.
Experiment [4] has as its system SK-OV-3 ovarian.
Experiment [5] relates to IGROV1 ovarian.
Experiment [6] concerns OVCAR-3 ovarian.
For experiment [7], the system named is HS 578T breast.
Experiment [8] concerns NCI/ADR-RES ovarian.
Experiment [9] deals with RPMI-8226 leukemia.

The structures appear in SMILES notation. Compounds without any hit were thinned out: in the full panel of roughly 83,000, 20% have a hit.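 Values shown are percent growth following 48 h exposure of cells in 96-well plates to a single concentration of compound; below 10 was considered active.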 A number with no mark means an inactive call. The source made the active and inactive calls.

For the molecule `COc1cc(C2CC(c3c(C)[n+]([O-])c4ccccc4[n+]3[O-])=NN2)cc(OC)c1OC` (stereo not drawn), the growth is 109% in experiment [1]; 100% in experiment [2]; 104% in experiment [3]; 103% in experiment [4]; 16.2% in [5]; 98% in experiment [6]. The values for the growth in experiment [7] and in [8] were 103% and 101%, respectively.
For the molecule `COc1ccc(/C=C/C(=O)c2ccc(NC(=O)CN3CCN(c4cc5c(cc4F)c(=O)c(C(=O)O)cn5C4CC4)CC3)cc2)cc1`, the growth is 92.6% in [9]; 99% in experiment [1]; 105% in [2]; 101% in [3]; 115% in experiment [5]; 118% in experiment [6]. The growth was 94.8% in experiment [7] and 107% in experiment [8].
For the molecule `CC(Br)C(OC(=O)c1ccccc1Cl)c1cc2c(cc1Br)OCO2` (stereo not drawn), the growth in experiment [9] is 92.2%; in [1], 94.8%; in experiment [2] it was 89.6%; in experiment [3], 77.9%; in experiment [5], 68.9%; in [6] it was 89%. In addition, the growth is 88.2% in experiment [7] and 85.1% in experiment [8].
As to `COc1ccc(C(=O)N2CCN(C(=O)c3cc(OC)c(OC)c(OC)c3)CC2)cc1OCCCCOc1cc2c(cc1OC)C(=O)N1CCC[C@H]1C=N2`, the growth was 90.3% in experiment [9]; 209% in experiment [1]; 111% in experiment [2]; 112% in experiment [3]; -18.9% (active) in [5]; 105% in experiment [6]. For the same molecule, the growth in experiment [7] is -24.2% (active); in [8], 110%.
Consider `CCCCCCOc1ccc(C2(Cl)c3ccccc3N(C)c3ccccc32)cc1`, for which the growth in experiment [9] is 47.5%; in experiment [1], 38.7%; in experiment [2] it was 107%; in [3] it was 41.3%; in experiment [4], 60.7%; in experiment [6], 32.1%. Besides, the results for the growth in experiment [7] and in [8] were 54.7% and 52.3%, respectively.
For `COc1ccc(-n2c(C)cc(-c3ccccc3)c2C)cc1`, the growth is 14.9% in experiment [9]; 51.6% in [1]; 63.8% in experiment [2]; 38% in experiment [3]; 72% in experiment [5]; 75.5% in experiment [6]. The growth in [7] is 74.1%; in experiment [8] it was 40.2%.
`Cc1ccccc1C(=O)c1ccccc1C(=O)O`: the growth is 102% in [9]; 107% in experiment [1]; 111% in experiment [2]; 114% in experiment [3]; 118% in [4]; 107% in experiment [6]. Also, the growth in [7] was 106%; in experiment [8], 108%.
On to `OC1CC2c3ccccc3C1c1ccccc12` (stereo not drawn), for which the growth in experiment [9] is 104%; in [1], 106%; in experiment [2], 113%; in [3], 100%; in [6], 112%; in [7], 104%. Moreover, the growth in experiment [8] is 110%.
On to `COc1ccc2c(c1)C=CC(C#N)N2C(=O)c1ccccc1` (stereo not drawn), for which the growth in experiment [9] is 22%; in experiment [1] it was 15.4%; in experiment [2], 47.1%; in experiment [3] it was 25.4%; in experiment [4], 43.5%; in [6], -23.7% (active). Moreover, the results for the growth in experiment [7] and in experiment [8] were 14.9% and 6.62% (active), respectively.
In the case of `CCN(CC)CCCC(C)N=c1cc(Nc2cc(=NC(C)CCCN(CC)CC)c3cc(OC)ccc3o2)oc2ccc(OC)cc12` (stereo not drawn), the growth in [9] was -38.3% (active); in experiment [1], -1.52% (active); in [2], -28.3% (active); in [3], -48.8% (active); in experiment [5], -5.22% (active); in experiment [6], -20.8% (active). The growth in experiment [7] was 27.5%; in experiment [8], 3.48% (active).
Consider `CC(=O)c1cc(C(=O)c2ccc3c(c2)Sc2ccccc2N3)c2cc(C)ccn12`, for which the growth in [1] is 4.39% (active); in [2] it was 41.2%; in experiment [3], 38.1%; in [4], 16.6%; in [5], 27.8%; in experiment [6], -14.3% (active). Further, the growth in [7] was 14.5%; in [8] it was 12.1%.
For the molecule `COc1cc(/C=C2\C=C(c3ccc(F)cc3)N(Cc3ccccc3)C2=O)cc(OC)c1OC`, the growth is 50.7% in experiment [9]; 48.8% in experiment [1]; 89.6% in experiment [2]; 51% in experiment [3]; 84.4% in experiment [5]; 70.3% in experiment [6]. The growth in [7] is 87.1%; in [8], 62.1%.
As to `C=CCOc1ccc(/C(O)=C2\C(=O)C(=O)N(c3nccs3)C2c2ccccc2F)cc1` (stereo not drawn), the growth is 136% in experiment [9]; 102% in [1]; 122% in [2]; 81.3% in experiment [3]; 109% in experiment [4]; 93.5% in experiment [6]. In addition, the growth was 104% in experiment [7] and 119% in experiment [8].
With `COc1ccc(/C=N/NC(=O)Cn2c(Cc3cccc4ccccc34)nc3ccccc32)cc1`, the growth is 93.7% in [1]; 96% in [2]; 104% in experiment [3]; 106% in experiment [4]; 108% in experiment [5]; 101% in experiment [6]. For the same molecule, the growth was 95.8% in [7] and 93.6% in experiment [8].
As to `Cc1ccc(OCCn2c(C)nn(-c3ccc(Cl)cc3)c2=O)cc1`, the growth in [1] is 109%; in [2], 113%; in [3], 98.9%; in experiment [4], 113%; in [5], 112%; in [6] it was 124%. In experiment [8], the growth is 103%.
Consider `O=c1c2cccc3c(Nc4ccc(F)cc4)ccc(c32)c2nc3ccccc3n12`, for which the growth in [9] is 57.4%; in experiment [1] it was 89.3%; in experiment [2], 84.8%; in [3] it was 76%; in experiment [4], 101%; in experiment [6], 94%. Moreover, the growth in experiment [7] is 73.6%; in experiment [8], 91.4%.
Consider `COc1cc(Cn2c(-c3nonc3N)nc3ccccc32)ccc1C`, for which the growth in experiment [9] was 19.2%; in [1], 31.6%; in experiment [2], 34%; in experiment [3], 62.6%; in experiment [6] it was -34.7% (active); in [7] it was 22.5%. Moreover, in experiment [8], the growth is 21.2%.
As for `Cn1c(-c2nonc2NC(=O)c2ccc(F)cc2)nc2ccccc21`, the growth in experiment [1] was 96.6%; in experiment [2], 117%; in experiment [3], 114%; in experiment [4] it was 111%; in experiment [6] it was 119%; in [7], 110%. Further, the growth in experiment [8] is 106%.
On to `NCCSC(c1ccccc1)(c1ccccc1)c1ccccc1`, for which the growth in experiment [9] is -24.7% (active); in [1] it was 25%; in experiment [2] it was 13.1%; in experiment [3], 33.6%; in experiment [4], 27.6%; in [6], 2.29% (active). Besides, the growth in experiment [7] is 16.8%; in experiment [8], -21.9% (active).
